Results taken from PMC13494018.
Unmarked numbers belong to inactive results. The rule behind the calls is not given here.

B1: design_606_b60ff77f-1541-4e5f-8260-46d5e5f6b85e_200_dldesign_0_cycle1_af2pred (protein)
chain: EEEKLIADSAKEVDAAADKAMDAMAKNKEAAKAAKAELEALAAKFKELAEKGSPEVAKKMNLAAKTMKRFAELLKKAAS
B2: design_606_b60ff77f-1541-4e5f-8260-46d5e5f6b85e_118_dldesign_0_cycle1_af2pred (protein)
chain: MLEEVKEKAKELKAAKGTPEEKLKLAREARELFRRAREELSARGATPEEAEAMHELRQAAAELEAEAKRELKE
B3: design_606_b60ff77f-1541-4e5f-8260-46d5e5f6b85e_1207_dldesign_0_cycle1_af2pred (protein)
chain: DEEKLKEAAEYLQEAAEYLAELKYLSKDPKNKELAEKAKKILKEAIEKGKKGTPEEALEIAKKAKEEIKKLAKKAKE
B4: design_606_b60ff77f-1541-4e5f-8260-46d5e5f6b85e_1160_dldesign_0_cycle1_af2pred (protein)
chain: AEAARRAALVAKVDAAFDDAGKTISEAKEKTPEEAKALVDAAIAKANAEAKAHPEAAKGFNAVADTAKSMGERIIAEKLA
B5: design_606_b60ff77f-1541-4e5f-8260-46d5e5f6b85e_898_dldesign_0_cycle1_af2pred (protein)
chain: MNITEKVAAAAQAALAALADPATAVAALSAARFTALDLVSEDIEAGEVAIEIFEKGDAGSRRVARIIRSHVEALKRN
B6: design_606_b60ff77f-1541-4e5f-8260-46d5e5f6b85e_888_dldesign_0_cycle1_af2pred (protein)
chain: EVEKLIKEVKEAGEKAAKADPDIADYIKNAVKTAEELMTKNAADLEKVKEIAEKAINTFKRIIENAEKAKELEAK
B7: design_606_b60ff77f-1541-4e5f-8260-46d5e5f6b85e_1152_dldesign_0_cycle1_af2pred (protein)
chain: EEAEKYLKEIEKAKEEAEKLAEELKEEGDSKAAAKAATAAAVAESAALAAKANPEKAKEAAEKAKKALEKAKKYAKESREKKKA
B8: design_606_b60ff77f-1541-4e5f-8260-46d5e5f6b85e_637_dldesign_0_cycle1_af2pred (protein)
chain: MEEEEERRRVLEIAREDAEEALAKAKAAAEKGELDGVAIGLARGNASVLDEETGKKVREAADKVEAAAKAAQAAK
B9: design_606_b60ff77f-1541-4e5f-8260-46d5e5f6b85e_733_dldesign_0_cycle1_af2pred (protein)
chain: DAATQKKASEAAAEAHEAAAEFTNKLKDKELKDKIKEIVREAIEKGKAATPEEALKIFTEAKKKIEDAAKKYA
B10: design_606_b60ff77f-1541-4e5f-8260-46d5e5f6b85e_1075_dldesign_0_cycle1_af2pred (protein)
chain: AEEKEKKAKEAAEKAEKFIEKAKKAIKEGDLFSAQAYVEAAKHAAEVAKKYDPEVGEKLLKKVEEVEKEI
B11: design_606_b60ff77f-1541-4e5f-8260-46d5e5f6b85e_976_dldesign_0_cycle1_af2pred (protein)
chain: SSEEIEEKNRKVSEVVHHAIKAIKAYADPALRDAYLAKAKAILPDAADALAAQVDAAKTGSTADAILNVADIAWDALT
B12: design_606_b60ff77f-1541-4e5f-8260-46d5e5f6b85e_1401_dldesign_0_cycle1_af2pred (protein)
chain: GAKAIAAKAAAYGYEIAAEIYRLDKEVGEKVRKYVVEKAKEAAASDEETAKKIGEEVKKEAEKALEEVKKK
B13: design_606_b60ff77f-1541-4e5f-8260-46d5e5f6b85e_1298_dldesign_0_cycle1_af2pred (protein)
chain: KEEEEKQIKELKEKVEKLKKEAEEAKTAEEALKVFKEARKVGKEARKLAEKASPELAKKAKEVAKEAAKVAELAAEKYAEKKSEEIRK
B14: design_606_b60ff77f-1541-4e5f-8260-46d5e5f6b85e_411_dldesign_0_cycle1_af2pred (protein)
chain: MEEELEKEKKEAEKFLEETKKIAEEAVKRAESGEDIAGAAHELYELKSEAEYLAKTSSPEAAKLYKEAAKIAKEALEEVRKRGKERKA
B15: design_606_b60ff77f-1541-4e5f-8260-46d5e5f6b85e_1592_dldesign_0_cycle1_af2pred (protein)
chain: AAAAAAAAERAAIQKELDEIRDKYLEELEKNPENAEEIIKKAKEAVEALAKKHAKFAEEILKGGNGYVSLIEATAKMLERRKKEE
B16: design_606_b60ff77f-1541-4e5f-8260-46d5e5f6b85e_1086_dldesign_0_cycle1_af2pred (protein)
chain: EKAEKLIKEIKKLAKEAKKSTPEEAKKLLEEAKKLAKEVAKLGPEAAKLAKKALSEAAAAYYENKAENEWKERKEKE
B17: design_605_6ebdab39-eaab-4492-afcb-164e20c3b25e_2479_dldesign_0_cycle1_af2pred (protein)
chain: MKEASEAAAKAYEYMAEALYYGKKASEEAAKEAEKAAKEVKELLKKAREAAKEGKYEEAKKLAEEAYKLAKETYEKLKKELEKKKA
B18: design_606_b60ff77f-1541-4e5f-8260-46d5e5f6b85e_1000_dldesign_0_cycle1_af2pred (protein)
chain: MSEYEKNLARAEAYADQLLDSAKKTGAAKGPEAEVAATKEAKDAATKYANSLGEEVGKEIKAKMEKEVKAVADAAAKALAA
B19: design_606_b60ff77f-1541-4e5f-8260-46d5e5f6b85e_905_dldesign_0_cycle1_af2pred (protein)
chain: DNEEKKKELKEEAEKYKEELLKEKDEALKAGDFESAIFISKKAVKIKKLEEEGKKGNKEEVEKKKEEIKKEAKEALEFYKKNKE
B20: design_606_b60ff77f-1541-4e5f-8260-46d5e5f6b85e_1318_dldesign_0_cycle1_af2pred (protein)
chain: DVAAALAAAKAAAAAKMAEVKKYGAETAEAVKDAIDMGNIYGAGSLAEVMVGPEAGKIAKAAAEAAAKARELAAKA
B21: design_606_b60ff77f-1541-4e5f-8260-46d5e5f6b85e_64_dldesign_0_cycle1_af2pred (protein)
chain: GSSEEAERDSRLVSEMVRAARAGAEAAARLPPAEAARYRAELAALVAAMYDALGAGSPAAEEYVARVRALAAEIAARAAAA
B22: design_606_b60ff77f-1541-4e5f-8260-46d5e5f6b85e_490_dldesign_0_cycle1_af2pred (protein)
chain: MEAAKEAAKKVLELADLSAEASAEDFPEVEKKAEEALKFAEEVAKEDPEAGEKAKRTVKRILEDTRKAVEK
B23: design_606_b60ff77f-1541-4e5f-8260-46d5e5f6b85e_842_dldesign_0_cycle1_af2pred (protein)
chain: MEEAKKKITELAEAAAAADPETAKKLLAEASRYLIDYISKNKLDSETISELVSYLKEKGKEALAQAKAKEAAA
B24: design_605_6ebdab39-eaab-4492-afcb-164e20c3b25e_2465_dldesign_0_cycle1_af2pred (protein)
chain: AKKLQEAADEANKAFALLAKAAKAHPEIKEEALAAKKAALTMLEGKNAKEAAKAAKEKLKAAAQKAPEVAAEMAAAMKAVDKMLEL
B25: design_605_6ebdab39-eaab-4492-afcb-164e20c3b25e_2478_dldesign_0_cycle1_af2pred (protein)
chain: SAAAEAARKAEAKKAADEYYAKGEEYYQKALDDPKNAKKYLQKAYSYYLLAAQAYEIAGDKEKAKEAEEKADKAAEA
B26: design_606_b60ff77f-1541-4e5f-8260-46d5e5f6b85e_364_dldesign_0_cycle1_af2pred (protein)
chain: AEARDKAILEKAKKETEELAKKAEELAKKGAKKEEIEKVIKEIRKVGKEYAAKASPEVAPEILTIAGDAVAEAKGAYQEAKIK
B27: design_606_b60ff77f-1541-4e5f-8260-46d5e5f6b85e_724_dldesign_0_cycle1_af2pred (protein)
chain: AAAQKAAEAAATLYENSNEAIWLAKKEGAKGAVEGKKLLEKGVAAAEAAAKEASPEDAAKLKKLAESRKERTEKAIKKALA
B28: design_606_b60ff77f-1541-4e5f-8260-46d5e5f6b85e_1331_dldesign_0_cycle1_af2pred (protein)
chain: SELEKGREVIKKAAEKAKKAAKEAAEKKGDPKKGEEKIKEIKELEEEGAKAEDPKVKSEKAAKIRQIKAEAEFELKK
B29: design_606_b60ff77f-1541-4e5f-8260-46d5e5f6b85e_1326_dldesign_0_cycle1_af2pred (protein)
chain: AEAEKKAEEAAKEAEKIYKEMLKAVETKSKEEAAKFAKEAAEKLKKLAKKIYEATGKVPLEVLLALAEARVIAKK
B30: design_606_b60ff77f-1541-4e5f-8260-46d5e5f6b85e_762_dldesign_0_cycle1_af2pred (protein)
chain: SEEEKKIKELAKEMEEVGKEAAEAGKKNPEEGKKLRDIMIKLANEAVALAEKLGLEEEAKKIKEKAAELSAKAYEAIAENLA
B31: design_606_b60ff77f-1541-4e5f-8260-46d5e5f6b85e_1497_dldesign_0_cycle1_af2pred (protein)
chain: MEEESKKYIETATALLEEAKKALEEDKEKGLKLLEEASALAYEKAAEARQLGDKETAEKLREIAKEAREAAKKAR
B32: design_606_b60ff77f-1541-4e5f-8260-46d5e5f6b85e_370_dldesign_0_cycle1_af2pred (protein)
chain: DLVKEASKLSGQAYEYKAAADVGVLNKEELKAGAEIAKKAAELAKKIAKETTPEEAKKYLKQAETMKKIAEYLEKKAQEL
B33: design_606_b60ff77f-1541-4e5f-8260-46d5e5f6b85e_1400_dldesign_0_cycle1_af2pred (protein)
chain: MAEAAQKAWENIAEAEYYAKKLKENPELKEEAKKIEEKIKKAKELLKKAQKTGDGELAKEAEKLAKEAAKEAKELVEK
B34: design_606_b60ff77f-1541-4e5f-8260-46d5e5f6b85e_1085_dldesign_0_cycle1_af2pred (protein)
chain: ATAKEAAEYAEKAREYMVELEYERIKAKREGDEETAKRLEKAIEEVREKLKKAREAMKAGDKEKALEYSKEALEIAKKAVEELKA
B35: design_606_b60ff77f-1541-4e5f-8260-46d5e5f6b85e_1003_dldesign_0_cycle1_af2pred (protein)
chain: SMKEKEEKYKEAKEKLEKQREAVKEGEKLAKESPEMGLALMRAAVKRAEEVAKKLEKEDPEKGPEAKKMAEEVRKLAKEAEKKIKEEL
B36: design_606_b60ff77f-1541-4e5f-8260-46d5e5f6b85e_580_dldesign_0_cycle1_af2pred (protein)
chain: MTEEEKKEAEKKAEEIKKLGKELAKKVLNSKDAEKEVKKAKKELREKGKKLAEAGNPEAKKIISKAVSEAYQLLNEAEWKNLK
B37: design_606_b60ff77f-1541-4e5f-8260-46d5e5f6b85e_600_dldesign_0_cycle1_af2pred (protein)
chain: AAAAEAKGKKINELRIEANDYAYEHEINSSNPELSKAYKEEAEKKIKEAEKIDPEGGKRIKKSFESIEEHVKKNL
B38: design_606_b60ff77f-1541-4e5f-8260-46d5e5f6b85e_148_dldesign_0_cycle1_af2pred (protein)
chain: NPKIEGEAALTRAEGAYESAKALPPEKAAEAYRKAAEIAKKQAEEAEKAGEEAKPYAEKIRKIAKEAEKKAKELEKA

These binders were tested against VTCN1, Q7Z7D3.
VTCN1, Q7Z7D3, sequence (Q7Z7D3 whole entry): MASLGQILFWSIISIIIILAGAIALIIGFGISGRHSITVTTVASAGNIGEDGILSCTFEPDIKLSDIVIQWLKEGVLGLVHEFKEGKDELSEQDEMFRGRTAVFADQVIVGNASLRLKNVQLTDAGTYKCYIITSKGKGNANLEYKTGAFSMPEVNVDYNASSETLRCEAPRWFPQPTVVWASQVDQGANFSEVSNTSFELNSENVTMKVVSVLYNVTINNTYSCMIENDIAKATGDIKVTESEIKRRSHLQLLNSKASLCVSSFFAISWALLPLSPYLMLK

Binder	binding in a display sort
B1	not found
B2	not found
B3	not found
B4	not found
B5	not found
B6	not found
B7	not found
B8	not found
B9	not found
B10	not found
B11	not found
B12	not found
B13	not found
B14	not found
B15	not found
B16	not found
B17	not found
B18	not found
B19	not found

Binder	binding in a display sort
B20	not found
B21	not found
B22	not found
B23	not found
B24	not found
B25	not found
B26	not found
B27	not found
B28	not found
B29	not found
B30	not found
B31	not found
B32	not found
B33	not found
B34	not found
B35	not found
B36	not found
B37	not found
B38	not found
